Screening data deposited in PubChem by National Center for Advancing Translational Sciences (NCATS).
SW480 rereplic: DNA re-replication induction in SW480 cells | 340,000 tested, 1.8% active | Potency, µM (highest dose often 46.1 µM), without a hit: top-dose re-replication activation, most hits filed as activators | SW480 DNA re-replication, Hoechst DNA content imaging, 48 h; further: % of control where 0% means no effect; nearly all actives have a fitted effect of over 55% in size
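Image-based read-out: total Hoechst fluorescence of nuclei (405 nm excitation, 500-530 nm emission), with hits raising the fraction of high-intensity nuclei. SW480 colon cells incubated 48 hr with compounds at 37 C.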
KB-3-1 cytotox: KB-3-1 parental cell cytotoxicity | KB-3-1 viability, CellTiter-Glo ATP luminescence, 72 h | Potency, µM (top dose mostly 46.1 µM), actives largely listed as cytotoxic | 400,000 tested, 1.4% active; further: on the % scale 0 is the no-effect control and ±100 the full control effect; nearly all actives have a fitted effect of over 60% in size
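Cells are dispensed, compounds pinned in, plates held at 37 °C for 72 h, then CellTiter-Glo is added and luminescence read after 10 minutes. Cell line: parental KB-3-1 in phenol-red-free DMEM, 10% FBS.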
MCF10A rerep: inducers of DNA re-replication in MCF 10A breast cells | Potency, µM (highest dose often 46.1 µM), for the others: at the top dose activity, positive = re-replication, actives largely listed as activators | 350,000 tested, 2.9% active | MCF 10A DNA re-replication, Hoechst nuclear intensity, 48 h | AID 624296; further: % of control where 0% means no effect; nearly all actives have a fitted effect of over 50% in size
PTAP TSG101 blk: blocks PTAP/TSG101 interaction to inhibit HIV-1 budding | Q99816 | Fluorescence polarization, FITC-PTAP peptide / Tsg101 binding | Potency, µM (top dose mostly 115 µM), for the others: top-dose activity change, negative = inhibition, actives largely listed as inhibitors | 340,000 tested, under 10 active | AID 493005; active means well fitted inhibition curve with a large enough effect in the main read-out, with a control signal flat, not every such curve was filed as active; inconclusive means small, poorly fitted or top-dose-only effect, or effect the other way, or a change in a side signal; inactive means no such curve, though single readings can be large or run the other way; further: % of control where 0% means no effect
Target sequence (Q99816 whole entry, looked up): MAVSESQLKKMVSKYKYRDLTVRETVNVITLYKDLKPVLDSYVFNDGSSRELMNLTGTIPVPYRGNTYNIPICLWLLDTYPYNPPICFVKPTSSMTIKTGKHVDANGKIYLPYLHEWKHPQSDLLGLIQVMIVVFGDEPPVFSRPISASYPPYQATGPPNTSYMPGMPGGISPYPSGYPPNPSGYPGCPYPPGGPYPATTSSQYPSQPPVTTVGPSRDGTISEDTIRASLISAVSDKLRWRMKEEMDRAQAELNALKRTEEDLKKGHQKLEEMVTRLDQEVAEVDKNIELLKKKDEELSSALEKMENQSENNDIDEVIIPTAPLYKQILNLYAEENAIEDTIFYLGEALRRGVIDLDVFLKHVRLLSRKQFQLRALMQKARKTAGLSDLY
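Tsg101 binding domain (10 uM final) was mixed with compound and a FITC-labeled PTAP peptide (50 nM final) in HEPES pH 7.5 buffer with NaCl, Tween 20, EDTA and TCEP; fluorescence polarization was read after 20 min at r.t.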
KB-V1 cytotox: kills drug-selected multidrug resistant KB-V1 cells. KB-V1 MDR cells viability, CellTiter-Glo, 72 h. 400,000 tested, 3.4% active. Potency, µM (top dose mostly 46.1 µM), actives largely listed as cytotoxic; further: on the % scale 0 is the no-effect control and ±100 the full control effect; nearly all actives have a fitted effect of over 60% in size
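KB-V1 MDR subline cells in DMEM (phenol-red free, 10% FBS) exposed to compounds in qHTS concentration series for 72 h at 37 degrees C. Viability read by CellTiter-Glo luminescence; concentration-effect curves fitted after normalization and correction.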
PINK1 modulator: PINK1 expression modulation | PINK1 immunofluorescence, high-content cytometry, 24 h | Potency, µM (highest dose often 76.6 µM), inactives show at the highest dose activation (PINK1 increase), actives largely listed as activators | 410,000 tested, 0.2% active | AID 624263; active means well fitted activation curve with a large enough effect; inconclusive means small, poorly fitted or top-dose-only effect; cell line not stated here; further: % of control where 0% means no effect; nearly all actives have a fitted effect of over 65% in size
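A stable cell line was treated with compounds at 5 concentrations for 24 hours, with CCCP as control. PINK1 levels and mitochondrial localization were measured by immunofluorescence with mitochondrial, cell and nuclear markers after fixation, read by laser-scanning cytometry.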
Numbers without * were called inactive; i = inactive; ? = inconclusive; / = no result given; [ ] = dose if it differs, or a comment. Sampled rows, rich in hits. Any-hit rate of the full collection: about 6.8%. Unless noted, the call rests on the fitted dose curve; in most records, active means well fitted curve in the direction sought with a large enough effect; inconclusive means small, poorly fitted or top-dose-only effect, or another doubt; inactive means no such curve, though single readings can be large; an effect the other way counts as inactive or inconclusive. Potency means the concentration at half of the fitted maximal effect.

SMILES | SW480 rereplic | KB-3-1 cytotox | MCF10A rerep | PTAP TSG101 blk | KB-V1 cytotox | PINK1 modulator
O=[N+]([O-])c1cc(C(F)(F)F)ccc1N1CCN(S(=O)(=O)c2ccc3ccccc3c2)CC1 | 3% | 18µM* | -7% | -1% | 5.2µM* | -2%
COc1ccc(Nc2cc(C(=O)NCCc3ccc(C)cc3)c3ccccc3n2)c(OC)c1 | / | ? | / | / | i | 10%
Cc1cc(C)c2c(c1)/C(=N/Nc1ccc(S(N)(=O)=O)cc1[N+](=O)[O-])CCC2 | -7% | i | 2.3µM* | -11% | ? | 4%
O=C(CSCc1nc2ccccc2[nH]1)N1CCN(c2ccc(F)cc2)CC1 | 9% | i | 15% | -6% | i | 0%
O=C(/C=C/c1ccccc1[N+](=O)[O-])OCC(=O)c1ccccc1 | -1% | i | 0% | -1% | i | -1%
O=C1c2cnc3nc(SCc4ccc(Cl)cc4)nn3c2CC2c3ccccc3CCN12 (stereo not drawn) | ? | i | 3.3µM* | 0% | i | 0%
CC1(C)CC(=O)C(C=Nc2ccc(C(=O)c3ccccc3)cc2N=CC2=C(O)CC(C)(C)CC2=O)=C(O)C1 | ? | ? | 5.8µM* | -3% | i | 4%
CCn1nc(NC(=O)C(C)C)c2cc3cccc(C)c3nc21 | 8.2µM* | i | ? | 0% | i | 11%
COc1nc(-c2ccccc2)cc(-c2ccc3c(c2)OCO3)c1C#N | ? | 1.8µM* | ? | -5% | i | 9%
CCN(CC)S(=O)(=O)c1ccc(C(=O)/C=C/c2ccc(-c3ccc([N+](=O)[O-])cc3)o2)cc1 | -7% | i | -3% | ? | i | 0%
CCN=C1S/C(=C\c2sccc2C)C(=O)N1CC | 2% | ? | 12% | -1% | 13µM* | 3%
CCCCn1c(-c2ccc(Cl)c(Cl)c2)nc2cc3[nH]c(=O)c(C(C)C)nc3cc21 | 19% | i | 15µM* | 2% | i | 1%
Cc1ccc(S(=O)(=O)c2nnn(CC(=O)Nc3ccccc3C)c2N)cc1 | / | 16µM* | / | / | ? | 3%
Cc1ccccc1NC(=O)CSc1ccc(-c2cccs2)nn1 | / | / | / | / | / | 0%
CC(C)CSc1nc(N2CCOCC2)c2c(c1C#N)CC(C)(C)SC2 | 3% | i | ? | -2% | i | 3%
Cc1ccc2c(CC(=O)N(Cc3ccc(N(C)C)cc3)Cc3ccco3)coc2c1C | / | ? | / | / | i | -1%
CCOC(=O)c1ccccc1NS(=O)(=O)c1ccccc1 | 19% | i | -7% | / | ? | -3%[38.3 µM]
C[C@@]12C(C[C@H](O)[C@@]34C[C@@H](CCC13)[C@@H](CO)C4=O)[C@](C)(C(=O)O)CC[C@@H]2O (stereo partly drawn) | / | i | / | / | i | 0%
CCn1nc(NC(=O)c2cccs2)c2cc3ccccc3nc21 | 15µM* | ? | 18µM* | -3% | i | 3%
N#Cc1c(N2CCN(c3ccc([N+](=O)[O-])cc3)CC2)[n+](=O)c2ccc(Cl)cc2n1[O-] | 8.2µM* | ? | ? | -10% | ? | 15%
O=c1/c(=C\c2ccc(O)cc2)sc2n1C(c1ccccc1)C(c1ccccc1)=NN=2 (stereo not drawn) | ? | ? | 7.3µM* | 9% | ? | 2%
CC1(C)Cc2c(c(N3CCOCC3)nc3sc(-c4ccc(C(=O)O)o4)c(N)c23)CO1 | 19% | ? | ? | 2% | ? | 1%
N=c1n(Cc2ccccc2)c2ccccc2n1CC(O)COc1ccccc1 (stereo not drawn) | ? | 21µM* | 26µM* | -5% | 21µM* | 0%[38.3 µM]
CCc1nnc(N/N=C\c2ccc(OC(C)=O)c(OC)c2)n1N | ? | i | 23µM* | -4% | i | -2%
CC(C)(C)c1ccc(C(=O)CC(=O)c2cc(Cl)ccc2O)cc1 | ? | 5.8µM* | ? | -2% | 2.6µM* | ?
SMILES | SW480 rereplic | KB-3-1 cytotox | MCF10A rerep | PTAP TSG101 blk | KB-V1 cytotox | PINK1 modulator
Cn1c(SCC(=O)N2CCCc3ccccc32)nnc1-c1cccs1 | -2% | i | 0% | 0% | i | -2%
Nc1[nH]c(C(=O)c2ccccc2)c(-c2ccc(F)cc2)c1C(=O)NCc1ccccc1 | / | i | / | / | i | 0%
CC1=C(C(=O)N2CCCCCC2)CC(CC(=O)NCc2cccs2)C(=O)N1CCC1=CCCCC1 (stereo not drawn) | / | i | / | / | ? | 0%
CC1CCC(NC(=O)CN(C)CC(=O)Nc2ccc(F)cc2)CC1 (stereo not drawn) | 1% | i | 1% | -4% | 23µM* | 3%
COCP(=O)(c1ccccc1)c1ccccc1 | 7% | i | 4% | -1% | i | 16%[38.3 µM]
CCc1cc(C(=O)Cc2cnn(-c3ccccc3)c2)c(O)cc1O | -9% | i | ? | -15% | 23µM* | 0%
O=[N+]([O-])c1ccc(N=Nc2ccc(O)c3ccccc23)cc1 | ? | ? | ? | -7% | 15µM* | ?
O=C(NC1CCCCC1)c1ccc2c(c1)N(Cc1cccc(F)c1)C(=O)c1ccccc1S2 | / | i | / | / | i | 1%
CCN(CC)S(=O)(=O)c1ccc(OC)c(NC(=O)c2cc([N+](=O)[O-])ccc2Cl)c1 | 0% | 18µM* | 1% | -2% | i | 4%
COc1ccc(N2C(=O)CSC23C(=O)N(Cc2ccc(C)cc2)c2ccccc23)cc1Cl (stereo not drawn) | / | ? | / | / | 18µM* | -1%
O=C(NCCc1nnc2n1CCN(Cc1ccc(F)cc1)CC2)c1ccco1 | / | / | / | / | / | 0%
COc1ccc(/C=C/C(=O)NCC2Cc3cc(Cl)cc(-c4ncccn4)c3O2)cc1 (stereo not drawn) | / | / | / | / | / | 1%
Cn1c(SCCOc2ccccc2Cl)nnc1-c1cccs1 | -2% | i | 4% | -4% | 18µM* | ?
O=C(Cn1c(=O)c(=O)n(Cc2ccccc2)c2ccc(Cl)cc21)Nc1ccc(F)cc1F | 1% | ? | -1% | 1% | i | ?
CCn1c(C)nnc1SCC(=O)Nc1ccc(C(C)=O)cc1 | -4% | i | 1% | -4% | i | 0%
CNC(=S)N/N=C/c1cn(Cc2ccc(F)cc2)c2ccccc12 | 0% | ? | ? | -1% | 15µM* | 3%
CCOC(=O)c1cc(-c2ccccc2)n(-c2cccc(C(=O)NC(C)(C)C)c2)c1C | / | i | / | / | i | 9%
Cc1ccc2c(Br)cc(Br)c(O)c2n1 | -2% | / | 19µM* | / | / | /
O=C(Nc1c(C(=O)N2CCN(c3ccccc3)CC2)oc2ccccc12)c1ccc(Br)o1 | / | i | / | / | i | 0%
Cc1ccc(Oc2ccccc2/C=C2\SC(=O)N(C)C2=O)cc1 | ? | i | 5% | 7% | 16µM* | ?
COc1ccc2c(c1)c(=O)oc1cc(OCC(=O)NC3CCCCC3)ccc12 | -1% | i | 10µM* | -2% | i | 3%
